# Experimental data published in PubChem BioAssay AID686978 (National Center for Advancing Translational Sciences (NCATS), 2013).
# Screen size: about 420,000 compounds; about 64,000 (15%) were called active. Roughly 27% stayed inconclusive and do not appear here. The call rests on the fitted dose curve; in most records, active means well fitted inhibition curve with a large enough effect; inconclusive means small, poorly fitted or top-dose-only effect; inactive means flat fitted curve, though single readings scatter. Only a sample is shown. Entries that show only a call come without a potency.
# Assay: qHTS for Inhibitors of human tyrosyl-DNA phosphodiesterase 1 (TDP1): qHTS in cells in absence of CPT; further: nearly all actives have a fitted effect of over 55% in size
# Settings: DT40 Tdp1-/- hTDP1 cells, no CPT, ATP luminescence, 48 h; activity change, negative = growth inhibition: at 46.2 µM (top of the series)
# Procedure, shortened: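 Growth of hTDP1-complemented DT40 Tdp1-knockout cells is measured by ATP luminescence after at least 48 hr compound exposure at 37 °C, with DMSO substituting for the 20 nM CPT used in the parallel screen.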
# Potency means the concentration at half of the fitted maximal effect.
Structure (SMILES),Potency,"activity change, negative = growth inhibition"
FC(F)(F)c1cc(-c2ccco2)nc(N2CCOCC2)n1,inactive,–
COc1ccc2cc(C(=O)NCC3CCCO3)[nH]c2c1 (stereo not given),inactive,–
Cc1ccc(CCn2c3c(c4ccccc42)CN(C)CC3)cn1,inactive,–
Cc1cc(NC(=O)COc2ccccc2C#N)no1,inactive,–
O=C(CN1C(=O)NC(Cc2c[nH]c3ccccc23)C1=O)Nc1ccccc1C(F)(F)F (stereo not given),inactive,–
COC(=O)c1ccc(NC(=O)CSc2nncn2-c2cccnc2)cc1,inactive,–
Cc1nnc(NCCO)c2ccccc12,inactive,–
c1ccc(CNCc2ccc(CNCc3ccccc3)cc2)cc1,10.3 µM (active),–
COc1ccccc1NC(=O)C1=C(C)Nc2ncnn2C1c1sccc1C (stereo not given),inactive,–
COc1ccc(-c2cn3c(C)c(C(=O)Nc4cc(C)cc(C)c4)sc3n2)cc1,16.4 µM (active),–
COc1ccc(/C=N/Nc2ccccc2C(=O)O)cc1,inactive,–
CC(CCc1ccccc1)NC(=O)c1ccc(Br)o1 (stereo not given),inactive,–
COCCNc1nc2nonc2nc1N(C)Cc1ccc(C)cc1,inactive,–
O=C(CN1CCSCC1)N/N=C/c1ccc(F)cc1F,inactive,–
CCc1nnc(NC(=O)CCCSc2nc3ccccc3[nH]2)s1,inactive,–
CC(C)n1ncc2c(C(=O)Nc3ccc(CC#N)cc3)cc(C3CC3)nc21,13 µM (active),–
COc1ccc(Nc2cc(C(=O)NCCCN(C)c3ccccc3)c3ccccc3n2)c(OC)c1,11.6 µM (active),–
Cc1cc([N+](=O)[O-])nn1CCCC(=O)Nc1cccnc1Cl,inactive,–
Cc1cc(NC(=O)Nc2c[nH]c(=O)[nH]c2=O)ccc1Br,inactive,–
CC1CCN(C(=O)Cn2cc(C(=O)c3ccco3)c3ccccc32)CC1,inactive,–
Cc1cccc(C(=O)Nc2ccc(CC(=O)O)cc2)c1,inactive,–
Cc1c(O)cc(O)c2c(=O)c(-c3ccc(O)cc3)coc12,inactive,–
COC(=O)CCC(=O)N1CCCC(CO)(Cc2ccccc2)C1 (stereo not given),inactive,–
COc1ccc2oc(=O)c(C(=O)N3CCCC3)cc2c1,inactive,–
CCOC(=O)N1CCN(C(=O)C(C)NC(=O)c2ccco2)CC1 (stereo not given),inactive,–
CC(C)c1ccc(C2C(C(=O)c3ccco3)=C(O)C(=O)N2CC2CCCO2)cc1 (stereo not given),–,-77.9% (active)
CCCN1C2CCCC1CC(NC(=O)c1cccc(OC)c1)C2 (stereo not given),inactive,–

Structure (SMILES),Potency,"activity change, negative = growth inhibition"
CCOc1ccc(S(=O)(=O)N2CCN=C2Cc2ccccc2)cc1C,inactive,–
O=C(c1cc(=O)c2ccccc2o1)N1CCN(c2ccccc2)CC1,inactive,–
Cc1cc(=O)oc2c1ccc1ccccc12,inactive,–
O=C1CC[C@@H]2CC3(C[C@@H]4CCN1[C@H]24)Nc1cc([N+](=O)[O-])ccc1NC3=NC1CCCCC1 (stereo not given in full),inactive,–
C=CCN(CC=C)S(=O)(=O)c1ccc(C(=O)Nc2sc3c(c2C(N)=O)CCCCC3)cc1,13 µM (active),–
CCN(CCCCOC(=O)c1ccc(OC)c(OC)c1)C(C)Cc1ccc(OC)cc1 (stereo not given),inactive,–
Cn1c(=O)oc2cc(S(=O)(=O)CCC(=O)NCCc3ccc(Cl)cc3)ccc21,inactive,–
COc1ccc2[nH]c3ccc(OC)cc3c2c1,inactive,–
Cc1nnc(NC(=O)c2ccc3nccnc3c2)s1,inactive,–
COc1cc(/C=N/Nc2ccc(C)cc2)cc(Br)c1O,inactive,–
CCCCOc1ccc(C(=O)NCC(=O)OCC(=O)N2CCN(S(=O)(=O)c3ccc(C)cc3C)CC2)cc1,inactive,–
O=C(N/N=C/c1ccc([N+](=O)[O-])cc1)C(=O)N1CCCC1,inactive,–
Cc1ccc2c(C(=O)CN3CCCC3)c(C)[nH]c2c1,inactive,–
CCCCCCCCCCCCC(NC(C)=O)(C(=O)OCC)C(=O)OCC,20.6 µM (active),–
Cc1ccc(S(=O)(=O)N2CCN(c3nc(-n4cnc5ccccc54)nc4ccccc34)CC2)cc1,inactive,–
Cc1nc(-c2ccccc2)sc1-c1nnc(C2CC2)o1,inactive,–
CC(C)c1cccc(C(C)C)c1Nc1cn[nH]c1,20.6 µM (active),–
COc1cc(C)c(C)cc1S(=O)(=O)N1CCCc2ccccc21,16.4 µM (active),–
COc1ccc2c(c1)SC(C)CC2=O (stereo not given),inactive,–
C/C(=N\Nc1ccccc1)c1cccs1,inactive,–
CCOc1ccc(CCNC(=O)c2ccc3c(c2)sc2nc(-c4ccc(F)cc4)cn23)cc1OCC,5.8 µM (active),–
Cc1ccc(C(=O)OC(C)CN2CCOCC2)cc1 (stereo not given),inactive,–
CCCCN1CC(CO)Oc2cccc(F)c2S1(=O)=O (stereo not given),inactive,–
COCCn1c(C)cc(C(=O)COC(=O)CNC(=O)c2ccco2)c1C,inactive,–
CCCCn1c(N)c(N(CCOC)C(=O)c2cccc(S(=O)(=O)N(C)c3ccccc3)c2)c(=O)[nH]c1=O,inactive,–
O=C(NCCCN1CCOCC1)c1cnn2c(-c3ccccc3)cc(-c3ccccc3)nc12,20.6 µM (active),–
Fc1cccc(CSc2nnc3ccc(-c4ccncc4)nn23)c1,inactive,–

Structure (SMILES),Potency,"activity change, negative = growth inhibition"
CC(C)CCN1CCN(Cc2cn[nH]c2C2CCCCC2)CC1CCO (stereo not given),inactive,–
O=C1N=C2SCCN2/C1=C\c1c(Cl)cccc1Cl,inactive,–
Nc1ccc2c(c1)C(=Cc1cccnc1)c1ccccc1-2,inactive,–
O=C1CC(Cc2ccccc2)C(=O)N1c1ccc(Cl)cn1 (stereo not given),inactive,–
Cc1ccc(CNC(=O)CSc2c(C)cnc3c2c(=O)n(C)c(=O)n3C)cc1,inactive,–
Cc1nnc(SCCCn2c(N3CCCCC3)nc3c2c(=O)[nH]c(=O)n3C)s1,inactive,–
O=C(CN1CCN(c2ccc(O)cc2)CC1)Nc1cc(S(=O)(=O)N2CCOCC2)ccc1Cl,13 µM (active),–
NC(=O)c1nnsc1-c1ccc(-c2snnc2C(N)=O)cc1,inactive,–
Cc1onc(-c2c(F)cccc2Cl)c1C(=O)N(C)CC(=O)Nc1cccc(F)c1,inactive,–
CC(=O)Nc1cccc(/C(C)=N/NC(=O)c2c(-c3ccccc3Cl)noc2C)c1,13 µM (active),–
Cc1c(NC(=O)CSc2nnc(-c3cccnc3)n2N)c(=O)n(-c2ccccc2)n1C,inactive,–
Cc1nc2nc(C)c(CCC(=O)N3CCN(c4ccccc4)CC3)c(C)n2n1,inactive,–
COc1cc(/C=N\NC(=O)c2nonc2N)c(OC)cc1Br,29.1 µM (active),–
Nc1ncc(CN2CCCC(C(=O)Nc3ccc(-c4ccco4)cc3)C2)cn1 (stereo not given),inactive,–
CCn1c(C(O)c2cc(OC)ccc2OC)nc2ccccc21 (stereo not given),inactive,–
CN(C)/C=C(\C#N)C(=O)c1cccnc1Oc1ccc(F)cc1F,inactive,–
CC(NC(=O)COC(=O)CCC(=O)c1ccc(Cl)cc1)c1ccccc1 (stereo not given),inactive,–
COc1ccc(CNC(=O)COc2cccnc2[N+](=O)[O-])cc1,inactive,–
C/C(=N\NC(=S)NCc1ccccc1)c1ccc(Cl)cc1,18.4 µM (active),–
COC(=O)CNc1nc(Cl)nc(N2CCC(C)CC2)n1,inactive,–
COc1ccc2nc(N3CCN(C(=O)c4ccc([N+](=O)[O-])o4)CC3)sc2c1,20.6 µM (active),–
CC(C)Sc1ncnc2c1cnn2-c1ccccc1,inactive,–
O=C(CNC(=O)c1ccc(-c2ccccc2)cc1)OCc1ccc(Cl)cc1,inactive,–
Cc1cnc(NC(=O)CSc2nnc(-c3ccccc3)n2Cc2ccccc2)s1,inactive,–
CC(Oc1ccc(F)cc1F)C(=O)/C=C/N(C)C (stereo not given),inactive,–
c1ccc2c(c1)CCc1snnc1-2,inactive,–
CC(C)N1CCc2c(sc(NC(=O)Cc3ccccc3)c2C#N)C1,inactive,–

Structure (SMILES),Potency,"activity change, negative = growth inhibition"
O=C(Nc1ccc(Cl)cn1)c1ccc2c(c1)OCCO2,18.4 µM (active),–
Cc1cc(=O)oc2cc(NC(=O)C(C)Oc3ccccc3)ccc12 (stereo not given),inactive,–
CN/C(=C\[N+](=O)[O-])NCCSCc1csc(CN(C)C)n1,inactive,–
O=C(O)C1CCCN1C1=NS(=O)(=O)c2ccccc21 (stereo not given),inactive,–
COC(=O)[C@]12CCCCC=C1N(Cc1ccc3c(c1)OCO3)C(=O)[C@H](CC(=O)N1CCOCC1)C2,inactive,–
CCCCOc1ccc(C(=O)NO)cc1,15.8 µM (active),–
COc1ccccc1-n1c(SCC(=O)Nc2cccc(C(=O)O)c2)nnc1-c1ccccc1O,inactive,–
Cc1c(NC(=O)c2cc(=O)c3ccccc3o2)c(=O)n(-c2ccccc2)n1C,inactive,–
CC(C)[C@@H]1NC(=O)[C@H](Cc2ccccc2)NC(=O)[C@@H](CC(=O)O)NC(=O)CNC(=O)[C@H](CCCNC(=N)N)NC1=O,inactive,–
CCCCOC(=O)Nc1nccs1,inactive,–
Cc1nn(CC(=O)Nc2ccc3c(c2)OCO3)c(C)c1[N+](=O)[O-],inactive,–
CCCC(O)(CCC)C(=O)NN(C(=O)CCl)c1cccc(C)c1,5.8 µM (active),–
COC(CCN(C)C)(c1ccccc1)c1ccccc1,inactive,–
O=C1OC(c2ccc(Cl)cc2)=N/C1=C\c1cccnc1,16.4 µM (active),–
COc1ccc(CNC(=O)C2CCN(S(C)(=O)=O)CC2)cc1,inactive,–
Cc1ccc(S(=O)(=O)N2CC(C)N(S(C)(=O)=O)C2)cc1 (stereo not given),inactive,–
CC(C)c1ccc(C(=O)NCCCc2ccccc2)cc1,inactive,–
CSc1ccc(S(=O)(=O)NCC(=O)OCC(=O)NC2(C#N)CCCCC2)cc1[N+](=O)[O-],inactive,–
Cc1ccc(NC(=O)c2cc3ccccc3o2)cc1,inactive,–
COc1ccc(S(=O)(=O)NCc2ccc(C(=O)N(C)Cc3ccco3)cc2)cc1,inactive,–
O=C(NCCO)c1cccc(-c2cccc3nccn23)c1,inactive,–
COc1cc2ccccc2cc1C(=O)Nc1ccncc1,inactive,–
Nc1c(-c2ccc(F)cc2)cnc2ncnn12,inactive,–
COc1ccc(C(C)=O)cc1CN1C(=O)NC2(CCCCC2C)C1=O (stereo not given),inactive,–
